{"source": "PubChem BioAssay AID651832", "about": "(Vanderbilt Specialized Chemistry Center, 2012)", "test": "binding inhibition across receptor and channel panel – biochemical, Eurofins PanLabs, competition binding, selectivity assay for M5 PAM project, profiling panel (AID 651832)", "details": "at 10 µM, stronger effect = higher value; for inhibition: Eurofins PanLabs radioligand binding panel", "data": [{"smiles": "O=C1C(=O)N(CCOc2ccccc2)c2ccc(OC(F)(F)F)cc21", "values": [{"measurement": "inhibition", "setting": "measured here: adenosine A3 binding", "value": 57, "unit": "%"}, {"measurement": "inhibition", "setting": "measured here: adrenergic alpha1A binding", "value": 71, "unit": "%"}, {"measurement": "inhibition", "setting": "measured here: adrenergic alpha1B binding", "value": 66, "unit": "%"}, {"measurement": "inhibition", "setting": "measured here: cannabinoid CB1 binding", "value": 72, "unit": "%"}, {"measurement": "inhibition", "setting": "measured here: dopamine D1 binding", "value": 73, "unit": "%"}, {"measurement": "inhibition", "setting": "measured here: dopamine D3 binding", "value": 59, "unit": "%"}, {"measurement": "inhibition", "setting": "measured here: glucocorticoid receptor binding", "value": 88, "unit": "%"}, {"measurement": "inhibition", "setting": "measured here: hERG binding", "value": 21, "unit": "%"}, {"measurement": "inhibition", "setting": "measured here: histamine H2 binding", "value": 95, "unit": "%"}, {"measurement": "inhibition", "setting": "measured here: mu opioid binding", "value": 78, "unit": "%"}, {"measurement": "inhibition", "setting": "measured here: muscarinic M2 binding", "value": -2, "unit": "%"}, {"measurement": "inhibition", "setting": "measured here: norepinephrine transporter binding", "value": 77, "unit": "%"}, {"measurement": "inhibition of radioligand binding, muscarinic M1", "value": 22, "unit": "%"}]}]}
